Test results reported in PubChem BioAssay (NCATS).
Inconclusive results are not listed. Calls of active or inactive are those of the source. Calls follow the shape of the dose curve; as a rule, active = well fitted curve in the direction sought with a large enough effect; inconclusive = small, poorly fitted or top-dose-only effect, or another doubt; inactive = no such curve, though single readings can be large; an effect the other way counts as inactive or inconclusive.

Key:
MCC-13 = assay: qHTS assay to identify novel small-molecules to repurpose for Merkel cell carcinoma treatment (AID 1296009); conditions: MCC and control cell lines, CellTiter-Glo viability, 72 h; series mostly up to 46 µM; also: nearly all actives have a fitted effect of over 60% in size
Summary of the method: (§1)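 Dose-response viability screen; 72 hr exposure at 37 degree celsius; CellTiter-Glo added, 10 min room temperature, luminescence read; RLUs scaled between no-cell and DMSO wells.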

MCC-26 = assay: as above; conditions: MCC and control cell lines, CellTiter-Glo viability, 72 h; series mostly up to 46 µM
Summary of the method: as §1

MKL-1 = assay: as above; conditions: MCC and control cell lines, CellTiter-Glo viability, 72 h; series mostly up to 46 µM
Summary of the method: as §1

MKL-2 = assay: as above; conditions: MCC and control cell lines, CellTiter-Glo viability, 72 h; series mostly up to 46 µM
Summary of the method: as §1

NIH3T3 = assay: as above; conditions: MCC and control cell lines, CellTiter-Glo viability, 72 h; at 44.8 µM (top of the series) unless noted
Summary of the method: as §1

UISO = assay: as above; conditions: MCC and control cell lines, CellTiter-Glo viability, 72 h; series mostly up to 46 µM
Summary of the method: as §1

WaGa = assay: as above; conditions: MCC and control cell lines, CellTiter-Glo viability, 72 h; series mostly up to 46 µM
Summary of the method: as §1

C33A = assay: Primary qHTS to identify gynecologic anti-cancer compounds using libraries of approved drugs and bioactive compounds (AID 1345084); conditions: Gynecologic cancer cell panel viability, ATPlite luminescence, 48 h; series mostly up to 57.5 µM; also: nearly all actives have a fitted effect of over 55% in size
Summary of the method: (§2)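 Cell viability after 48 h drug treatment, ATPlite luminescence readout; five doses.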

CAOV3 = assay: as above; conditions: Gynecologic cancer cell panel viability, ATPlite luminescence, 48 h; series mostly up to 57.5 µM
Summary of the method: as §2

CASKI = assay: as above; conditions: Gynecologic cancer cell panel viability, ATPlite luminescence, 48 h; series mostly up to 57.5 µM
Summary of the method: as §2

Es-2 = assay: as above; conditions: Gynecologic cancer cell panel viability, ATPlite luminescence, 48 h; series mostly up to 57.5 µM
Summary of the method: as §2

HeLa = assay: as above; conditions: Gynecologic cancer cell panel viability, ATPlite luminescence, 48 h; series mostly up to 57.5 µM
Summary of the method: as §2

Hek293T = assay: as above; conditions: Gynecologic cancer cell panel viability, ATPlite luminescence, 48 h, control line for the selectivity index; series mostly up to 57.5 µM
Summary of the method: as §2

JEG-3 = assay: as above; conditions: Gynecologic cancer cell panel viability, ATPlite luminescence, 48 h; series mostly up to 57.5 µM
Summary of the method: as §2

OV90 = assay: as above; conditions: Gynecologic cancer cell panel viability, ATPlite luminescence, 48 h; series mostly up to 57.5 µM
Summary of the method: as §2

PA-1 = assay: as above; conditions: Gynecologic cancer cell panel viability, ATPlite luminescence, 48 h; series mostly up to 57.5 µM
Summary of the method: as §2

SKOV3 = assay: as above; conditions: Gynecologic cancer cell panel viability, ATPlite luminescence, 48 h; series mostly up to 57.5 µM
Summary of the method: as §2

Tov-21-G = assay: as above; conditions: Gynecologic cancer cell panel viability, ATPlite luminescence, 48 h; series mostly up to 57.5 µM
Summary of the method: as §2

Tov112D = assay: as above; conditions: Gynecologic cancer cell panel viability, ATPlite luminescence, 48 h; series mostly up to 57.5 µM
Summary of the method: as §2
% is scaled to controls: 0 for no effect and ±100 for the full control effect.

N[C@@H](Cc1ccc(O)cc1)C(=O)O
inactive: activity change, negative = cytotoxicity (MCC-13) 12.1% [at 9.22 µM] | activity change, negative = cytotoxicity (MCC-26) 4.77% [at 9.22 µM] | activity change, negative = cytotoxicity (MKL-1) 3.97% [at 9.22 µM] | activity change, negative = cytotoxicity (MKL-2) -20.6% [at 9.22 µM] | outcome (NIH3T3) inactive [at 9.27 µM] | activity change, negative = cytotoxicity (UISO) 19.3% [at 9.22 µM] | activity change, negative = cytotoxicity (WaGa) -2.96% [at 9.22 µM] | activity change, negative = cytotoxicity (C33A) 3.53% [at 11.6 µM] | activity change, negative = cytotoxicity (CAOV3) -13.2% [at 11.6 µM] | activity change, negative = cytotoxicity (CASKI) 0.958% [at 11.6 µM] | activity change, negative = cytotoxicity (Es-2) -4.06% [at 11.6 µM] | activity change, negative = cytotoxicity (HeLa) 11.2% [at 11.6 µM] | activity change, negative = cytotoxicity (Hek293T) 11.5% [at 11.6 µM] | activity change, negative = cytotoxicity (JEG-3) 4.09% [at 11.6 µM] | activity change, negative = cytotoxicity (OV90) 9.24% [at 11.6 µM] | activity change, negative = cytotoxicity (PA-1) 1.05% [at 11.6 µM] | activity change, negative = cytotoxicity (SKOV3) -0.073% [at 11.6 µM] | activity change, negative = cytotoxicity (Tov-21-G) 5.15% [at 11.6 µM] | activity change, negative = cytotoxicity (Tov112D) 8.21% [at 11.6 µM]

O=C(O)c1cc(=O)c2ccccc2o1
inactive: outcome (MCC-13) | outcome (MCC-26) | outcome (MKL-1) | outcome (MKL-2) | outcome (NIH3T3) | outcome (UISO) | outcome (WaGa) | outcome (C33A) | outcome (CAOV3) | outcome (CASKI) | outcome (Es-2) | outcome (HeLa) | outcome (Hek293T) | outcome (JEG-3) | Potency (OV90) | outcome (PA-1) | outcome (SKOV3) | outcome (Tov-21-G) | outcome (Tov112D)

O=C(NCCCN1CCOCC1)c1ccc(Cl)cc1
inactive: outcome (MCC-13) | outcome (MCC-26) | outcome (MKL-1) | outcome (MKL-2) | outcome (NIH3T3) | outcome (UISO) | outcome (WaGa) | outcome (C33A) | outcome (CAOV3) | outcome (CASKI) | outcome (Es-2) | outcome (HeLa) | outcome (Hek293T) | outcome (JEG-3) | Potency (OV90) | outcome (PA-1) | outcome (SKOV3) | outcome (Tov-21-G) | outcome (Tov112D)

O=C(OOC(=O)c1ccccc1)c1ccccc1
inactive: outcome (MCC-13) | outcome (MCC-26) | outcome (MKL-1) | outcome (MKL-2) | outcome (NIH3T3) | outcome (UISO) | outcome (WaGa) | outcome (C33A) | outcome (CAOV3) | outcome (CASKI) | outcome (Es-2) | outcome (HeLa) | outcome (Hek293T) | outcome (JEG-3) | Potency (OV90) | outcome (PA-1) | outcome (SKOV3) | outcome (Tov-21-G) | outcome (Tov112D)

NC(=O)NC1NC(=O)NC1=O (configuration not stated)
inactive: outcome (MCC-13) | outcome (MCC-26) | outcome (MKL-1) | outcome (MKL-2) | outcome (NIH3T3) | outcome (UISO) | outcome (WaGa) | outcome (C33A) | outcome (CAOV3) | outcome (CASKI) | outcome (Es-2) | outcome (HeLa) | outcome (Hek293T) | outcome (JEG-3) | Potency (OV90) | outcome (PA-1) | outcome (SKOV3) | outcome (Tov-21-G) | outcome (Tov112D)

CN(C(=O)c1c(O)c2ccccc2n(C)c1=O)c1ccccc1
inactive: outcome (MCC-13) | outcome (MCC-26) | outcome (MKL-1) | outcome (MKL-2) | outcome (NIH3T3) | outcome (UISO) | outcome (WaGa) | outcome (C33A) | outcome (CAOV3) | outcome (CASKI) | outcome (Es-2) | outcome (HeLa) | outcome (Hek293T) | outcome (JEG-3) | Potency (OV90) | outcome (PA-1) | outcome (SKOV3) | outcome (Tov-21-G) | outcome (Tov112D)

O=C(O)/C=C/c1ccc(Cn2ccnc2)cc1
inactive: outcome (MCC-13) | outcome (MCC-26) | outcome (MKL-1) | outcome (MKL-2) | outcome (NIH3T3) | outcome (UISO) | outcome (WaGa) | outcome (C33A) | outcome (CAOV3) | outcome (CASKI) | outcome (Es-2) | outcome (HeLa) | outcome (Hek293T) | outcome (JEG-3) | outcome (PA-1) | outcome (SKOV3) | outcome (Tov-21-G) | outcome (Tov112D)

NC(=O)NS(=O)(=O)c1ccc(N)cc1
inactive: outcome (MCC-13) | outcome (MCC-26) | outcome (MKL-1) | outcome (MKL-2) | outcome (NIH3T3) | outcome (UISO) | outcome (WaGa) | outcome (C33A) | outcome (CAOV3) | outcome (CASKI) | outcome (Es-2) | outcome (HeLa) | outcome (Hek293T) | outcome (JEG-3) | Potency (OV90) | outcome (PA-1) | outcome (SKOV3) | outcome (Tov-21-G) | outcome (Tov112D)

Cc1cc(C)nc(NS(=O)(=O)c2ccc(N)cc2)n1
inactive: outcome (MCC-13) | outcome (MCC-26) | outcome (MKL-1) | outcome (MKL-2) | outcome (NIH3T3) | outcome (UISO) | outcome (WaGa) | outcome (C33A) | outcome (CAOV3) | outcome (CASKI) | outcome (Es-2) | outcome (HeLa) | outcome (Hek293T) | outcome (JEG-3) | Potency (OV90) | outcome (PA-1) | outcome (SKOV3) | outcome (Tov-21-G) | outcome (Tov112D)

CC[C@]12CCCN3CCc4c(n(c5ccccc45)[C@@](O)(C(=O)OC)C1)[C@@H]32
inactive: outcome (MCC-13) | outcome (MCC-26) | outcome (MKL-1) | outcome (MKL-2) | outcome (NIH3T3) | outcome (UISO) | outcome (WaGa) | outcome (C33A) | outcome (CAOV3) | outcome (CASKI) | outcome (Es-2) | outcome (HeLa) | outcome (Hek293T) | outcome (JEG-3) | Potency (OV90) | outcome (PA-1) | outcome (Tov-21-G) | outcome (Tov112D)

CCOC(=O)OC(C)OC(=O)[C@@H]1N2C(=O)[C@@H](NC(=O)[C@H](N)c3ccccc3)[C@H]2SC1(C)C (some centres not stated)
inactive: outcome (MCC-13) | outcome (MCC-26) | outcome (MKL-1) | outcome (MKL-2) | outcome (NIH3T3) | outcome (UISO) | outcome (WaGa) | outcome (C33A) | outcome (CAOV3) | outcome (CASKI) | outcome (Es-2) | outcome (HeLa) | outcome (Hek293T) | outcome (JEG-3) | Potency (OV90) | outcome (PA-1) | outcome (SKOV3) | outcome (Tov-21-G) | outcome (Tov112D)

COc1nccnc1NS(=O)(=O)c1ccc(N)cc1
inactive: outcome (MCC-13) | outcome (MCC-26) | outcome (MKL-1) | outcome (MKL-2) | outcome (NIH3T3) | outcome (UISO) | outcome (WaGa) | outcome (C33A) | outcome (CAOV3) | outcome (CASKI) | outcome (Es-2) | outcome (HeLa) | outcome (Hek293T) | outcome (JEG-3) | Potency (OV90) | outcome (PA-1) | outcome (SKOV3) | outcome (Tov-21-G) | outcome (Tov112D)

Cc1c(NC(=O)c2cccnc2)c(=O)n(-c2ccccc2)n1C
inactive: outcome (MCC-13) | outcome (MCC-26) | outcome (MKL-1) | outcome (MKL-2) | outcome (NIH3T3) | outcome (UISO) | outcome (WaGa) | outcome (C33A) | outcome (CAOV3) | outcome (CASKI) | outcome (Es-2) | outcome (HeLa) | outcome (Hek293T) | outcome (JEG-3) | Potency (OV90) | outcome (PA-1) | outcome (Tov-21-G) | outcome (Tov112D)

CC(=O)Oc1cccc(O)c1
inactive: outcome (MCC-13) | outcome (MCC-26) | outcome (MKL-1) | outcome (MKL-2) | outcome (NIH3T3) | outcome (UISO) | outcome (WaGa) | outcome (C33A) | outcome (CAOV3) | outcome (CASKI) | outcome (Es-2) | outcome (HeLa) | outcome (Hek293T) | outcome (JEG-3) | outcome (PA-1) | outcome (SKOV3) | outcome (Tov-21-G) | outcome (Tov112D)
